Seven molecules from PubChem BioAssay (NCATS) can be followed below.

Results filed as inconclusive are left out. Calls of active or inactive are those of the source. Unless noted, calls come from the whole dose curve; as a rule, active = well fitted curve in the direction sought with a large enough effect; inconclusive = small, poorly fitted or top-dose-only effect, or another doubt; inactive = no such curve, though single readings can be large; an effect the other way counts as inactive or inconclusive.

Test [1] can be described thus: Cell Viability - Hek293 (AID 427;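 active = compounds whose dose-response curve shows a full or clear partial loss of cell viability, called from curve shape rather than a numeric limit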;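 note: potency is the fitted concentration of half-maximal effect; cells exposed to compound for 40 hours at 37 °C before reading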). The settings on record: qHTS. An outline of the steps: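 Luminescent ATP read-out (CellTiter-Glo, 20 min RT) after 40 hr compound exposure at 37 °C in complete medium. Signal normalized to DMSO (basal) and 100 uM tamoxifen (100% inhibition); concentration-response fitted with the standard Hill equation to give AC50.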
In general terms: Quantitative high-throughput screening tests each substance at several concentrations.

Test [2] can be described thus: Cell Viability - N2a (AID 540).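 For activity change, negative = cytotoxicity: plate controls were DMSO alone for no effect and tamoxifen control for full effect.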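 Note: cells exposed to compound for 40 h at 37 °C; nearly all actives have a fitted effect of over 45% in size.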 Note: potency is the fitted concentration of half-maximal effect. The note with it: N2a mouse neuroblastoma cell viability; activity change, negative = cytotoxicity: at 92.2 µM (top of the series). The method in brief: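 Cytotoxicity was scored as loss of cellular ATP in N2a cells, a mouse neuroblastoma line. Compounds are applied in a qHTS concentration series for 40 hr at 37 °C.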
Test [3] can be described thus: Cell Viability - H-4-II-E (AID 543).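 Note: cells exposed to compound for 40 hours; nearly all actives have a fitted effect of over 35% in size.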 Note: potency is the fitted concentration of half-maximal effect. The method in brief:
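Cells seeded at 1500 per well and rested 5 hr; compounds added; 40 hr incubation at 37 °C; CellTiter-Glo added, 20 min at room temperature; luminescence read. Hill-equation fits gave AC50.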

A short description of test [4]: Cell Viability - SH-SY5Y (AID 544).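 For viability change, negative = cytotoxic: 0% = DMSO alone and -100% = 100 µM tamoxifen.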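 Note: cells exposed to compound for 40 hours; nearly all actives have a fitted effect of over 55% in size.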 Note: potency is the fitted concentration of half-maximal effect. The settings on record: SH-SY5Y neuroblastoma cell viability; viability change, negative = cytotoxic: at 92.2 µM (top of the series). The method in brief:
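Cells were plated at 1500 per well and allowed 5 hr at 37 °C. Compounds were added across a concentration range and incubated 40 hr at 37 °C. CellTiter-Glo was added for 20 min at room temperature before luminescence reading.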

The nature of test [5]: Cell Viability - Renal Proximal Tubule (AID 545).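 Note: cells exposed to compound for 40 hours; 0% = DMSO only and -100% = 100 µM tamoxifen; nearly all actives have a fitted effect of over 40% in size.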 The settings on record: renal proximal tubule cells viability, primary cells of rat origin; activity change, negative = cytotoxicity: at 91.7 µM (top of the series). An outline of the steps:
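Rat kidney proximal tubule cells, freshly isolated; 1000 cells/well, 5 hr settle, compound 40 hr 37 °C. CellTiter-Glo 20 min RT, luminescence read. AC50 by standard Hill fit.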

Test [6] in a line: MultiTox-Fluor Cytotoxicity Assay - LYMP1-002 - Dead Cells (AID 960). Note: nearly all actives have a fitted effect of over 60% in size. Note: potency is the fitted concentration of half-maximal effect. The method in brief: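 Cells were plated, rested 5 hr, then treated with compound dilution series for 16 hr at 37 C. After adding substrate reagent and 60 min at room temperature, dead-cell protease fluorescence gave concentration-response curves fitted by the Hill equation.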
Test [7] can be described thus: Cell Viability - LYMP2-004 (AID 966).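 For activity change, negative = cytotoxicity: plate controls were DMSO only for no effect and tetraoctylammonium bromide control for full effect.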 Note: nearly all actives have a fitted effect of over 65% in size. Note: potency is the fitted concentration of half-maximal effect. An outline of the steps:
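qHTS cytotoxicity: human lymphoblastoid line, 24 hr compound treatment, 37 C, complete medium. Viability read as cellular ATP via luciferase luminescence; tetraoctylammonium bromide served as positive control.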

Test [8] can be described thus: Cell Viability - LYMP2-005 (AID 967). Note: potency is the fitted concentration of half-maximal effect. The method in brief: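 Steps: seed 2500 LYMP2-005 cells/well, incubate 5 h at 37 C, add compound, incubate 24 h at 37 C, add CellTiter-Glo, wait 30 min at RT, read luminescence. Concentration-response data fitted to Hill equation for AC50.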
A short description of test [9]: Cell Viability - LYMP2-009 (AID 968). Note: nearly all actives have a fitted effect of over 55% in size. Note: potency is the fitted concentration of half-maximal effect.
Test [10] in a line: Cell Viability - LYMP2-015 (AID 971). Note: nearly all actives have a fitted effect of over 55% in size. Note: potency is the fitted concentration of half-maximal effect. An outline of the steps: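 Cells are seeded at 2500 per well and incubated 5 hr at 37 C. Compounds are added across a concentration series for 24 hr at 37 C. CellTiter-Glo is added, and luminescence is read after 30 min at room temperature.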
Test [11] in a line: Cell Viability - LYMP2-017 (AID 972). For activity change, negative = cytotoxicity: % is set by controls: 0 for no effect and ±100 for the full control effect.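 Note: cells exposed to compound for 24 hours at 37 °C; nearly all actives have a fitted effect of over 55% in size.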 Note: potency is the fitted concentration of half-maximal effect. The method in brief:
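Cytotoxicity is scored as a concentration-dependent drop in cellular ATP in a human lymphoblastoid line after 24 hr treatment at 37 C. Values are AC50s from Hill-equation modelling.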

Test [12] can be described thus: Cell Viability - LYMP2-006 (AID 978). For activity change, negative = cytotoxicity: % is set by controls: 0 for no effect and ±100 for the full control effect.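 Note: cells exposed to compound for 24 hours; nearly all actives have a fitted effect of over 60% in size.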 Note: potency is the fitted concentration of half-maximal effect. An outline of the steps:
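qHTS, 1536-well; 2500 cells/well, 5 hr 37 C; cpd 24 hr 37 C; CellTiter-Glo 30 min RT; luminescence. Tetraoctylammonium bromide pos. ctrl. AC50 via Hill eqn.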

Test [13] in a line: Cell Viability - LYMP2-010 (AID 981). Note: potency is the fitted concentration of half-maximal effect. An outline of the steps:
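Steps: seed 2500 LYMP2-010 cells per well; incubate 5 hr at 37 C; add compound; incubate 24 hr at 37 C; add CellTiter-Glo, wait 30 min at room temperature; read luminescence. Concentration-response fitted to Hill equation for AC50.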

The nature of test [14]: qHTS assay for small molecule agonists of retinoid X receptor alpha signaling (AID 588544; calls by dose curve; note: potency is the fitted concentration of half-maximal effect). The settings on record: HEK293T RXRa-UAS-bla, beta-lactamase reporter, 18 h; 530 nm emission.
For test [15], the target named is Retinoic acid receptor RXR-alpha (Homo sapiens) (UniProt P19793). Described as above.
Retinoic acid receptor RXR-alpha (Homo sapiens), sequence (P19793 whole entry, looked up): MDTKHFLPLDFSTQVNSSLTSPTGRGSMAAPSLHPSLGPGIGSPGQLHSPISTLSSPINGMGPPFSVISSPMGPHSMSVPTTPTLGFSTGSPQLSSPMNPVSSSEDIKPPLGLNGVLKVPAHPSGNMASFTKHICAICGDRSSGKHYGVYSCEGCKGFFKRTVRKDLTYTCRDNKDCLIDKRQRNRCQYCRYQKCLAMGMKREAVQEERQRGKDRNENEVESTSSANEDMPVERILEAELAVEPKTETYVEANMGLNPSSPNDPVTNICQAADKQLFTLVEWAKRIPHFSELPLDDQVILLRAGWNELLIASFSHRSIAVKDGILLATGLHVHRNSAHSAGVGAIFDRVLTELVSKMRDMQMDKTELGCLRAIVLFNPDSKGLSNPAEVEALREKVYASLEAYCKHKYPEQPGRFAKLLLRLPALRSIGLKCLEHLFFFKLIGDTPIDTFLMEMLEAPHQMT
The target in test [16] is Thyroid hormone receptor beta (Homo sapiens) (UniProt P10828). Put plainly: qHTS assay for small molecule agonists of thyroid hormone receptor beta signaling (AID 588545; calls by dose curve;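 note: 0% = DMSO only and 100% = 10 nM T3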). An outline of the steps: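 Beta-lactamase reporter activity under TR response element control is measured in HEK 293 cells after 18 hrs compound exposure. Signal is ratiometric CCF4 fluorescence, 460/530 nm.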
Thyroid hormone receptor beta (Homo sapiens), sequence (P10828 whole entry, looked up): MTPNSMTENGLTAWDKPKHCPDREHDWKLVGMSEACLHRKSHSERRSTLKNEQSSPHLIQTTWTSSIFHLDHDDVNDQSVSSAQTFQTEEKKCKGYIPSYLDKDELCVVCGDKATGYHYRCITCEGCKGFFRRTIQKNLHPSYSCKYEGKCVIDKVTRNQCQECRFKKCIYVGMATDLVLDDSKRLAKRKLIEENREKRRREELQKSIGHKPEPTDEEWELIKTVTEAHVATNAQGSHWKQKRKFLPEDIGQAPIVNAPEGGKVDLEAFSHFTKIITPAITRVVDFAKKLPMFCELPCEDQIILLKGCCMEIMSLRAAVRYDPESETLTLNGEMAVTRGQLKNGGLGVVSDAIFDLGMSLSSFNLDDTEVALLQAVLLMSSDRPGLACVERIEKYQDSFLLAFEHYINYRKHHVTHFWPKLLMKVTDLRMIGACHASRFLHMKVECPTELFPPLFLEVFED

A short description of test [17]: qHTS assay for small molecule disruptors of the mitochondrial membrane potential - 1 hr assay (AID 651754; calls by dose curve; note: nearly all actives have a fitted effect of over 35% in size; note: potency is the fitted concentration of half-maximal effect). The method in brief:
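Loss of mitochondrial potential shifts the cationic dye from red mitochondrial aggregates to green cytoplasmic monomers. Cells (HepG2) are treated with compound for 1 hr before a 30 min dye incubation at 37C.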

A short description of test [18]: qHTS assay for small molecule disruptors of the mitochondrial membrane potential - 5 hr assay (AID 651755; calls by dose curve; note: nearly all actives have a fitted effect of over 40% in size; note: potency is the fitted concentration of half-maximal effect). The method in brief: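 Membrane-potential dye readout: red aggregate (540 ex/590 em) versus green monomer (490 ex/535 em) fluorescence after 30 min dye loading, following 5 hr compound exposure at 37C of overnight-plated HepG2 cells.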
The nature of test [19]: qHTS assay for small molecule agonists of the antioxidant response element (ARE) signaling pathway measured by Nrf2-dependant transcriptional activity (AID 720636; active = well fitted curve in the direction sought with a large enough effect in the repeat runs; an effect the other way counts as inactive or inconclusive; note: % of control where 0% means no effect). The method in brief:
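Quantitative HTS format in HepG2 cells stably expressing an ARE-luciferase reporter; 16 hr compound treatment at 37 C, luciferase signal detected with ONE-Glo.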

The target of test [20] is Nuclear receptor subfamily 1 group I member 2 (Rattus norvegicus) (UniProt Q9R1A7). Put plainly: qHTS assay for small molecule activators of the rat pregnane X receptor (rPXR) signaling pathway (AID 651751; call rule not given here; note: 0% is about no effect). The settings on record: rPXR reporter cells, luciferase (One-Glo), 24 h.
Nuclear receptor subfamily 1 group I member 2 (Rattus norvegicus), sequence (Q9R1A7 whole entry, looked up): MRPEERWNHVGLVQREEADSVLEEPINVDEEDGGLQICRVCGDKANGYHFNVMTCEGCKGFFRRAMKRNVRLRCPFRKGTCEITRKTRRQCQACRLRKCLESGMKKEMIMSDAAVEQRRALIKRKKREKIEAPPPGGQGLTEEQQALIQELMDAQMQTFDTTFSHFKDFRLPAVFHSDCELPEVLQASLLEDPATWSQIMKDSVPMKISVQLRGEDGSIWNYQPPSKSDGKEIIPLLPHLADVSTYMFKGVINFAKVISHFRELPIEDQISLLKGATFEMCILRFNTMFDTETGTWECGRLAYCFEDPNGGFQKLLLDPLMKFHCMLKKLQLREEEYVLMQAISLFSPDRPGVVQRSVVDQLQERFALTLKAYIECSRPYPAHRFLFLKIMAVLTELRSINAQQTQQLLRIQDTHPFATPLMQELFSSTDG

For `CCCCCCCCOc1ccc(C(=O)O)cc1`, the Potency was > 92 µM (inactive) in [1] and 39.8 µM (active) in test [15]. In [2], the activity change, negative = cytotoxicity was -7.43% (inactive). The Potency result in test [3], in test [4], in test [5], in test [6], in test [7] and in test [8] was “inactive” in each case. Further, the Potency result in [9], in [10], in test [11], in [12], in [13] and in test [16] was “inactive” each time. For the same molecule, the Potency result in [17], in [18] and in test [19] was “inactive” throughout. The max response in test [14] was -15.5%; in test [20], 13.3% (inactive).
Regarding `C/C=C/C=C/C=O`, the Potency in test [4] is 31.6 µM (active); in test [7], 31.6 µM (active); in test [8], 39.8 µM (active); in [9] it was 39.8 µM (active); in test [10], 39.8 µM (active); in test [11], 31.6 µM (active). Also, the Potency in test [12] is 39.8 µM (active); in test [13], 31.6 µM (active). In addition, the Potency result in test [6], in test [15], in test [16], in [17], in [18] and in test [19] was “inactive” in each case. In addition, the max response in test [14] is -9.87%; in [20], -0.0021% (inactive).
For `Cc1cc(-c2ccc(N=Nc3cc(S(=O)(=O)O)c4ccccc4c3N)c(C)c2)ccc1N=Nc1cc(S(=O)(=O)O)c2ccccc2c1N`, in [4], the Potency was 31.6 µM (active). Further, the Potency result in test [7], in test [15], in test [16] and in [19] was “inactive” throughout. The max response in [14] was -22%; in [20], -3.26% (inactive).
On to `C=C1CC[C@H](O)C/C1=C/C=C1\CCC[C@]2(C)[C@@H]([C@H](C)CCCC(C)C)CC[C@@H]12`, for which the Potency was 31.6 µM (active) in test [2]; 39.8 µM (active) in test [3]; 31.6 µM (active) in [4]; 31.6 µM (active) in test [6]; 39.8 µM (active) in test [7]; 39.8 µM (active) in test [8]. Further, the Potency in test [9] was 50.1 µM (active); in test [10], 39.8 µM (active); in test [11], 50.1 µM (active); in test [13], 39.8 µM (active). The activity change, negative = cytotoxicity in test [5] was -97.9% (active). Moreover, the Potency result in [16], in [17] and in test [18] was “inactive” in each case. The max response in test [20] is 7.46% (inactive).
`Nc1ccc(N=Nc2ccccc2)c(N)c1`: the Potency in [1] was > 92 µM (inactive); in [17] it was 9.44 µM (active); in [18], 10.6 µM (active). Besides, the Potency entry in test [3], in [5], in test [6], in test [7], in test [8] and in [9] was “inactive” in each case. Also, the Potency result in [10], in test [11], in [12], in [13], in test [15] and in [16] was “inactive” each time. The max response in test [14] was 0.404%.
For the molecule `Brc1cc(Br)c(Oc2cc(Br)c(Br)cc2Br)cc1Br`, in [1], the Potency was > 92 µM (inactive). The Potency result in test [3], in [4], in [5], in [6], in [7] and in test [8] was “inactive” throughout. The Potency entry in test [9], in test [10], in test [11], in test [12], in test [13] and in test [16] was “inactive” in each case. For the same molecule, the Potency entry in test [17], in test [18] and in [19] was “inactive” in each case. Besides, the max response in [20] is -2.15% (inactive).
As for `CC(C)(C)C(=O)C1C(=O)c2ccccc2C1=O`, the activity change, negative = cytotoxicity in [2] was -83% (active). For the same molecule, the Potency result in test [5], in [6], in [7], in test [8], in test [9] and in [11] was “inactive” throughout. Also, the Potency result in test [17], in test [18] and in [19] was “inactive” throughout. For the same molecule, in test [20], the max response is -2.46% (inactive).
